Measured values as given in PubChem BioAssay (NCATS).
Results filed as inconclusive are left out. Entries that show only a call come without a potency. The source made the active and inactive calls. Calls follow the shape of the dose curve; as a rule, active = well fitted curve in the direction sought with a large enough effect in the repeat runs; inconclusive = weak or mixed curves; inactive = no such curve, though single readings can be large; an effect the other way counts as inactive or inconclusive.

The compounds below were run against Cytochrome P450 2D6 (Homo sapiens) (UniProt P10635) (assay: Cytochrome P450 family 2 subfamily D member 6 (CYP2D6) small molecule antagonists: luciferase biochemical (cell-free) qHTS assay (AID 1645840)). Details: P450-Glo CYP2D6 enzyme, luciferin luminescence, 1 h; series mostly up to 57.4 µM.
Chain of Cytochrome P450 2D6 (Homo sapiens) (P10635 whole entry, looked up): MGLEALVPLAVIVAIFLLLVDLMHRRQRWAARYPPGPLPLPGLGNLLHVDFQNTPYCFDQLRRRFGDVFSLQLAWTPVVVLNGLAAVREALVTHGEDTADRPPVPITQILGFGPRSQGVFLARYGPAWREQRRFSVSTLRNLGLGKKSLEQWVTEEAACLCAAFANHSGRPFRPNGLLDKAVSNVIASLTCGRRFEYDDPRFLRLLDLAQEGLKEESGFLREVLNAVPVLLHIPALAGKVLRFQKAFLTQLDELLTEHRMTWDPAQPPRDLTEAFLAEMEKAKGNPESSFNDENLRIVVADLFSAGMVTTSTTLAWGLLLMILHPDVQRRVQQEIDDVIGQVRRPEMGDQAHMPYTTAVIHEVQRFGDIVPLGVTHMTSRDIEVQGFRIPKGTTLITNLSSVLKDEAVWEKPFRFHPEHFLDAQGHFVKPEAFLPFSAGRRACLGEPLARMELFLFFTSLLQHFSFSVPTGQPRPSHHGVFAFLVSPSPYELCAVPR
In short: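 P450-Glo CYP2D6 system: proluciferin substrate converted by enzyme to luciferin, read by luminescence proportional to activity. Enzyme-substrate mix with compound 10 min at room temperature, then NADPH regeneration 1 h before detection reagent.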
Also: nearly all actives have a fitted effect of over 55% in size.
Potency is read from the fitted curve at half-maximal effect.

Row | Structure (SMILES) | Potency
1 | COc1ccc(-n2nc(CCC(=O)N(C)O)cc2-c2ccc(Cl)cc2)cc1 | 4.9 µM (active)
2 | CC(=O)N[C@@H](CCC(N)=O)C(=O)O | inactive
3 | Cc1cc(=O)oc2cc(O[C@@H]3SC[C@@H](O)[C@H](O)[C@H]3O)ccc12 | inactive
4 | COc1cc2c(cc1OC)CN(C(=O)[C@H](C)N[C@@H](CCc1ccccc1)C(=O)O)[C@H](C(=O)O)C2 | inactive
5 | O=C(O)c1[nH]n(-c2ccc(S(=O)(=O)O)cc2)c(=O)c1N=Nc1ccc(S(=O)(=O)O)cc1 | inactive
6 | CC1CC(=O)NN=C1c1ccc(NCC(C)(C)NCC(O)COc2cc(Cl)ccc2C#N)cc1 (stereo not given) | 0.871 µM (active)
7 | CC(=O)c1cc2ccccc2s1 | inactive
8 | CC(COc1ccccc1)NN (stereo not given) | 16.9 µM (active)
9 | CCCCCCCCCCCCCCCCCCN(C)C | inactive
10 | C[C@@H]1CCC[C@H](C)N1CCCC(O)(c1ccccc1)c1ccccn1 (stereo not given in full) | 0.871 µM (active)
11 | CCO[C@H](Cc1ccc(OCCc2ccc(OS(C)(=O)=O)cc2)cc1)C(=O)O | inactive
12 | C=C(C)C(=O)OCC(O)CO (stereo not given) | inactive
13 | CC(=O)Nc1c(I)c(NC(C)=O)c(I)c(C(=O)O)c1I | inactive
14 | CCCCN(CCCC)C(C(N)=O)c1ccc(OC)cc1 (stereo not given) | 0.776 µM (active)
15 | CCN1CCN(C(=O)N[C@@H](C(=O)N[C@@H]2C(=O)N3[C@@H]2SC(C)(C)[C@H]3C(=O)O)c2ccccc2)C(=O)C1=O | inactive
16 | Cc1cccc(C)c1NC(=O)c1ccc(N)cc1 | inactive
17 | CC(C)=CCNc1ncnc2c1ncn2[C@@H]1O[C@H](CO)[C@@H](O)[C@H]1O | inactive
18 | CC(C)=CCC/C(C)=C/CC/C(C)=C/CCC(=O)OC/C=C(\C)CCC=C(C)C | inactive
19 | CCOC(=O)C(=O)c1csc(NC=O)n1 | 19.5 µM (active)
20 | CN1C(=O)CC(C)(c2ccccc2)C1=O (stereo not given) | inactive

Row | Structure (SMILES) | Potency
21 | CCOc1ccc(NS(=O)(=O)c2ccc(N)cc2)nn1 | inactive
22 | CC(=O)Oc1ccc(C2(c3ccc(OC(C)=O)cc3)Oc3ccccc3NC2=O)cc1 | inactive
23 | O=C(Oc1ccccc1)c1ccccc1O | inactive
24 | CCCOc1ccc2c(c1)CC[C@@H]1[C@@H]2CC[C@]2(C)C(OC)CC[C@@H]12 (stereo not given in full) | 15.5 µM (active)
25 | O=P(O)(O)OCC(O)CO (stereo not given) | inactive
26 | O=[N+]([O-])c1ccc(O)c2ncccc12 | inactive
27 | COC(=O)c1ccc(NC(C)=O)cc1OC | inactive
28 | Nc1ccc(O)cc1 | 6.17 µM (active)
29 | COc1cc(C(=O)NC2CCCNC2)cc(OC)c1OC (stereo not given) | inactive
30 | CN(C)CCN(Cc1ccsc1)c1ccccn1 | 6.92 µM (active)
31 | CCCCC(O)/C=C(C)/C=C/C=C/C(=O)N1CCCC1=O (stereo not given) | inactive
32 | CCOc1ccccc1OCC1CNCCO1 (stereo not given) | inactive
33 | CCS(=O)(=O)c1ccc(OC)c(C(=O)OC)c1 | inactive
34 | CN1C(CSCC(F)(F)F)Nc2cc(Cl)c(S(N)(=O)=O)cc2S1(=O)=O (stereo not given) | inactive
35 | Cc1cc2nc3ccc(=[N+](C)C)cc-3sc2cc1N | 0.431 µM (active)
36 | N#CC1(c2ccc(F)cc2)CCC(=O)CC1 | inactive
37 | O=C1CC2(CCCC2)CC(=O)N1CCNCC1COc2ccccc2O1 (stereo not given) | 0.49 µM (active)
38 | COc1ccc(/C(C)=C/C(=O)O)c(OC)c1 | inactive
39 | CC(C)CCCC(C)NCCC(C)C (stereo not given) | 0.55 µM (active)
40 | Cc1ccccc1C(=O)N1CC/C(=N\OS(=O)(=O)O)c2ccc(Cl)cc21 | inactive

The compounds below were run against Cytochrome P450 2C9 (Homo sapiens) (UniProt P11712) (assay: Cytochrome P450 family 2 subfamily C member 9 (CYP2C9) small molecule antagonists: luciferase biochemical (cell-free) qHTS assay (AID 1645842)). Details: P450-Glo CYP2C9 enzyme assay, luciferin luminescence; series mostly up to 57.4 µM.
Chain of Cytochrome P450 2C9 (Homo sapiens) (P11712 whole entry, looked up): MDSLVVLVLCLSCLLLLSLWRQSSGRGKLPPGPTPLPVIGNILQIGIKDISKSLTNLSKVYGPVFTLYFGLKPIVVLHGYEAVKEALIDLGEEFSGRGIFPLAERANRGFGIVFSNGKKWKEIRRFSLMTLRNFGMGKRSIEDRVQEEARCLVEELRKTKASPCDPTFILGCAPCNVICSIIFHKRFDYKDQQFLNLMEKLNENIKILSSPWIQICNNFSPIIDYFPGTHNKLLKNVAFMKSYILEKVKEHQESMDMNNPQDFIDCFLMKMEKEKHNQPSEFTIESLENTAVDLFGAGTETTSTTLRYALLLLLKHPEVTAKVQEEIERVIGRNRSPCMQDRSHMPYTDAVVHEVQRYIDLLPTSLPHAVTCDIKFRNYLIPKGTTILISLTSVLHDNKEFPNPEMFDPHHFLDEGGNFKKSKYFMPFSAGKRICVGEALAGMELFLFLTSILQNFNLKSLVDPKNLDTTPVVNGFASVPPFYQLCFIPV
In short: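 P450-Glo CYP2C9 system: proluciferin substrate with enzyme in mix containing 0.4% BSA, 10 min at room temperature, then NADPH regeneration solution added and incubated 1 h at 37C. Detection reagent stopped reaction; luminescence read after 20 min as RLU.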

Row | Structure (SMILES) | Potency
41 | COc1ccc(-n2nc(CCC(=O)N(C)O)cc2-c2ccc(Cl)cc2)cc1 | 2.75 µM (active)
42 | CC(=O)N[C@@H](CCC(N)=O)C(=O)O | inactive
43 | Cc1cc(=O)oc2cc(O[C@@H]3SC[C@@H](O)[C@H](O)[C@H]3O)ccc12 | inactive
44 | COc1cc2c(cc1OC)CN(C(=O)[C@H](C)N[C@@H](CCc1ccccc1)C(=O)O)[C@H](C(=O)O)C2 | inactive
45 | O=C(O)c1[nH]n(-c2ccc(S(=O)(=O)O)cc2)c(=O)c1N=Nc1ccc(S(=O)(=O)O)cc1 | inactive
46 | CC1CC(=O)NN=C1c1ccc(NCC(C)(C)NCC(O)COc2cc(Cl)ccc2C#N)cc1 (stereo not given) | 0.977 µM (active)
47 | CC(=O)c1cc2ccccc2s1 | inactive
48 | CC(COc1ccccc1)NN (stereo not given) | 23.9 µM (active)
49 | CCCCCCCCCCCCCCCCCCN(C)C | inactive
50 | C[C@@H]1CCC[C@H](C)N1CCCC(O)(c1ccccc1)c1ccccn1 (stereo not given in full) | inactive
51 | CCO[C@H](Cc1ccc(OCCc2ccc(OS(C)(=O)=O)cc2)cc1)C(=O)O | inactive
52 | C=C(C)C(=O)OCC(O)CO (stereo not given) | inactive
53 | CC(=O)Nc1c(I)c(NC(C)=O)c(I)c(C(=O)O)c1I | inactive
54 | CCCCN(CCCC)C(C(N)=O)c1ccc(OC)cc1 (stereo not given) | inactive
55 | CCN1CCN(C(=O)N[C@@H](C(=O)N[C@@H]2C(=O)N3[C@@H]2SC(C)(C)[C@H]3C(=O)O)c2ccccc2)C(=O)C1=O | inactive
56 | Cc1cccc(C)c1NC(=O)c1ccc(N)cc1 | inactive
57 | CC(C)=CCNc1ncnc2c1ncn2[C@@H]1O[C@H](CO)[C@@H](O)[C@H]1O | inactive
58 | CC(C)=CCC/C(C)=C/CC/C(C)=C/CCC(=O)OC/C=C(\C)CCC=C(C)C | inactive
59 | CCOC(=O)C(=O)c1csc(NC=O)n1 | inactive
60 | CN1C(=O)CC(C)(c2ccccc2)C1=O (stereo not given) | inactive

Row | Structure (SMILES) | Potency
61 | CCOc1ccc(NS(=O)(=O)c2ccc(N)cc2)nn1 | inactive
62 | CC(=O)Oc1ccc(C2(c3ccc(OC(C)=O)cc3)Oc3ccccc3NC2=O)cc1 | 1.74 µM (active)
63 | O=C(Oc1ccccc1)c1ccccc1O | inactive
64 | CCCOc1ccc2c(c1)CC[C@@H]1[C@@H]2CC[C@]2(C)C(OC)CC[C@@H]12 (stereo not given in full) | 19.5 µM (active)
65 | O=P(O)(O)OCC(O)CO (stereo not given) | inactive
66 | O=[N+]([O-])c1ccc(O)c2ncccc12 | inactive
67 | COC(=O)c1ccc(NC(C)=O)cc1OC | inactive
68 | Nc1ccc(O)cc1 | 15.5 µM (active)
69 | COc1cc(C(=O)NC2CCCNC2)cc(OC)c1OC (stereo not given) | inactive
70 | CN(C)CCN(Cc1ccsc1)c1ccccn1 | inactive
71 | CCCCC(O)/C=C(C)/C=C/C=C/C(=O)N1CCCC1=O (stereo not given) | inactive
72 | CCOc1ccccc1OCC1CNCCO1 (stereo not given) | inactive
73 | CCS(=O)(=O)c1ccc(OC)c(C(=O)OC)c1 | inactive
74 | CN1C(CSCC(F)(F)F)Nc2cc(Cl)c(S(N)(=O)=O)cc2S1(=O)=O (stereo not given) | inactive
75 | Cc1cc2nc3ccc(=[N+](C)C)cc-3sc2cc1N | 1.08 µM (active)
76 | N#CC1(c2ccc(F)cc2)CCC(=O)CC1 | inactive
77 | O=C1CC2(CCCC2)CC(=O)N1CCNCC1COc2ccccc2O1 (stereo not given) | inactive
78 | COc1ccc(/C(C)=C/C(=O)O)c(OC)c1 | inactive
79 | CC(C)CCCC(C)NCCC(C)C (stereo not given) | inactive
80 | Cc1ccccc1C(=O)N1CC/C(=N\OS(=O)(=O)O)c2ccc(Cl)cc21 | 8.71 µM (active)
